Experimental data: PubChem BioAssay AID485364 (National Center for Advancing Translational Sciences (NCATS), 2010)
Among all 360,000 compounds or so, about 11,000 (3.1%) were called active. Another 4% or so got no clear call; they are omitted. Calls come from the whole dose curve; as a rule, active = well fitted inhibition curve with a large enough effect; inconclusive = small, poorly fitted or top-dose-only effect; inactive = no such curve, though single readings can be large or run the other way. The full list was thinned out, with actives kept by preference.

These molecules were tested against Schistosoma mansoni thioredoxin glutathione reductase (TGR) (UniProt Q962Y6) (assay: qHTS Assay for the Inhibitors of Schistosoma Mansoni Peroxiredoxins). Details: purified TGR, DTNB reduction, TNB absorbance 405 nm; series mostly up to 114 µM; activity change, negative = inhibition: at the top concentration.
Text: Schistosomiasis is a major neglected tropical disease that currently affects over 200 million. It is caused by different species of flatworms, such as Schistosoma mansoni. Over the last century, drugs to treat the disease have evolved from potassium antimonyl tartrate, artemisinin, oxamniquine, to praziquantel, with praziquantel remaining the universally-used single drug of choice over the past three decades. However, transmission rates have changed little with praziquantel, and there is evidence for the development of drug resistant parasites. Because there is currently no suitable alternative therapy available, there is an urgent need to identify new targets and drugs for schistosomiasis treatment. Thioredoxin glutathione reductase (TGR), one uniquely positioned S. mansoni enzyme, has been identified as a major component of the worms' distinct and compressed antioxidant "firewall". TGR is a multifunctional enzyme that catalyzes the interconversion between reduced and oxidized forms of both glutathione (GSH) and thioredoxins, thus making it an attractive new antiparasitic target. Recently, a quantitative high-throughput screen of the NIH Molecular Libraries Small Molecule Repository (MLSMR, ~71K at the time of the screen in 2007) was performed using an assay that targeted both TGR and peroxiredoxin2 (Prx2, an H2O2-reducing enzymatic component of the S. mansoni redox "firewall") by following the decrease of NADPH fluorescence. […] Additional mechanistic link between exogenous NO donation and parasitic injury for the oxadiazole-2-oxide class of compounds was also expanded and better defined. Although the screen addressed both TGR and Prx2, the assay required post-screen target deconvolution for further characterization of the actives. In addition, the fluorescence assay was also subject to fluorescence interference from compound library members. We have developed a 1536-well-based kinetic HTS assay to address TGR alone. The assay followed the reduction of 5, 5'-dithiobis (2-nitrobenzoic acid) (DTNB) (Ellman's reagent) by NADPH and measured the increase in absorbance at 412 nm of the reaction product, TNB. […] This assay format can be used to screen the current MLSMR collection (with >300K compounds available) to find novel TGR inhibitors. Furoxan is a good choice to serve as a positive control in the primary HTS assay.
Three microliters of reagents (100 uM NADPH and 20 nM TGR or 100 uM NADPH as no-enzyme control) were dispensed into 1,536-well black clear-bottomed plates. Compounds (23 nL) were transferred via Kalypsys pin tool equipped with 1536-pin array (10 nL slotted pins, V&P Scientific, San Diego, CA). The plates were then be incubated for 15 min at room temperature, and 1 uL aliquot of 500 uM NADPH were added, immediately followed by a 1 uL aliquot of 15 mM DTNB to start the reaction. The plate was transferred to a ViewLux high-throughput CCD imager (Perkin-Elmer, Wellesley, MA) where kinetic measurements of the TNB absorbance were acquired using a 405 excitation filter. Throughout the screen, reagent bottles and all liquid lines were made light-tight to minimize reagent degradation. All screening operations were performed on a fully integrated robotic system (Kalypsys, San Diego, CA) containing one RX-130 and two RX-90 anthropomorphic robotic arms (Staubli, Duncan, SC). Library plates were screened starting from the lowest and proceeding to the highest concentration, and a "double-dipping" step of the highest concentration was required to access higher concentrations of compounds. Vehicle-only plates, with DMSO being pin-transferred to the entire column 5-48 compound area, were inserted uniformly at the beginning and the end of each library in order to monitor for and record any shifts in the background, which can be affected by reagent dispensers or loss in enzyme activity overtime. […]
% is set by controls: 0 for no effect and ±100 for the full control effect; potency is the fitted concentration of half-maximal effect.
Note: nearly all actives have a fitted effect of over 60% in size.

Row | SMILES | activity change, negative = inhibition | Potency
1 | CCCCC(O)(CCCC)C(=O)NN(C(=O)CCl)c1ccccc1 | – | 8.91 µM (active)
2 | COc1ccccc1CCNC(=O)c1cccn1-c1nnc(N2CCCCC2)s1 | 5.45% (inactive) | –
3 | CCc1ccc(NC(=O)CN2CCSc3ccc(S(=O)(=O)N4CCCC4)cc32)cc1 | 6.65% (inactive) | –
4 | O=C(NCCS(=O)(=O)N1CCN(c2ccc(F)cc2)CC1)c1ccccc1Br | -2.24% (inactive) | –
5 | Cc1ccc(-c2ccc(CCC(=O)O)n2-c2ccc(C(N)=O)cc2)cc1 | – | 12.6 µM (active)
6 | CNc1ccc(-c2nc(-c3ccco3)no2)cc1[N+](=O)[O-] | 11.9% (inactive) | –
7 | CCOC(=O)c1sc(NC(=O)/C=C/c2ccc(C(C)C)cc2)c(C(=O)OCC)c1C | 0.526% (inactive) | –
8 | COC(=O)c1ccc(CSc2ccccc2C)o1 | 8.62% (inactive) | –
9 | Cc1cccc2cc(CN(Cc3cccs3)C(=S)NCc3ccco3)c(=O)[nH]c12 | 5% (inactive) | –
10 | COc1cccc(-n2c(SCC(=O)c3c[nH]c4ccccc34)nc3ccccc3c2=O)c1 | 1.41% (inactive) | –
11 | Cc1cccc(NC(=O)C(C)SCc2ccccc2)c1 (stereo not given) | -15.1% (inactive) | –
12 | O=C(CCl)N(Cc1cccc([N+](=O)[O-])c1)c1cccc(Cl)c1 | – | 2.51 µM (active)
13 | COc1cc(NS(=O)(=O)c2ccc(NC(=S)NC(=O)c3ccc(Br)cc3)cc2)ncn1 | – | 17.8 µM (active)
14 | CCCCC1=CC2=CC(=O)C(C)(OC(=O)CC)C(=O)C2=CN1CCCOC(C)C (stereo not given) | -25.2% (inactive) | –
15 | COc1cccc(N2C(=O)CC(N3CCN(S(=O)(=O)c4ccccc4)CC3)C2=O)c1 (stereo not given) | – | 39.8 µM (active)
16 | CCOc1cc(NC(=O)Nc2ccccc2)c(OCC)cc1NC(=O)CC | -0.833% (inactive) | –
17 | COCCCNC(=O)Cc1ccc(-n2c(C)nc3cccnc32)cc1 | -7.9% (inactive) | –
18 | COC/C=C/C1=CC2=CC(=O)C(C)(OC(=O)CCC(=O)OC)C(=O)C2=CO1 (stereo not given) | – | 3.98 µM (active)
19 | COc1ccc(OC)c(NC(=O)Cc2cccs2)c1 | 14.7% (inactive) | –
20 | O=C(Cc1ccccc1)Nc1cccc(C(=O)N/N=C/c2ccco2)c1 | 2.24% (inactive) | –
21 | C#CCOc1ccc(C2CC(=O)Nc3c2c(C)nn3-c2nc(C)cc(C)n2)cc1 (stereo not given) | -14.6% (inactive) | –
22 | CC(=O)Nc1c(C)nn(-c2ccccc2)c1N1CCC(C(=O)Nc2cc(Cl)ccc2C)CC1 | -5.66% (inactive) | –
23 | CC1(C)CC(=O)C(N=Nc2ccc(S(=O)(=O)N3CCCCCC3)cc2)=C(O)C1 | -12% (inactive) | –
24 | COc1ccc(CCNC(=O)c2cnc3sc(N4CCCCCC4)nn3c2=O)cc1OC | 0.303% (inactive) | –
25 | C=CCNc1cnn(-c2ccc(C)cc2)c(=O)c1Cl | 8.88% (inactive) | –

Row | SMILES | activity change, negative = inhibition | Potency
26 | COc1ccc(OCC(=O)OCCN(C)C)cc1 | -8.28% (inactive) | –
27 | C#Cc1ccc([C@@H]2C=C(C(=O)O)O[C@H](OCCCCO)C2)cc1 | – | 39.8 µM (active)
28 | Cc1cccc(NC(=O)Cn2nc(-c3ccc(Cl)cc3)c3ccccc3c2=O)c1 | 9.04% (inactive) | –
29 | Cc1cc(C(=O)NC2CCCc3c2cnn3-c2cccc(C)c2C)c(C)o1 (stereo not given) | – | 35.5 µM (active)
30 | Cc1onc(C(=O)Nc2ccc3c(c2)OCO3)c1[N+](=O)[O-] | -12.1% (inactive) | –
31 | CSc1ccc(CCNC(=O)c2ccc3c(c2)nc2n3CCOC2)cc1 | -0.625% (inactive) | –
32 | COc1cc(C2CC(=O)c3cnc(NC(C)=O)nc3C2)cc(OC)c1OC (stereo not given) | -0.421% (inactive) | –
33 | COC(=O)C1=CN(Cc2ccc(OC)cc2)C=C(C(=O)OC)C1c1ccc(O)c(OC)c1 | 31.3% (inactive) | –
34 | COc1ccc(C2/C(=C(/O)c3ccc(OC(C)C)cc3)C(=O)C(=O)N2CCCN2CCOCC2)cc1 (stereo not given) | – | 20 µM (active)
35 | CCNC(=O)c1cc2n(n1)CCCN(Cc1ccc(C)cc1)C2=O | 0.153% (inactive) | –
36 | CC(=O)c1ccc(NC(=O)CSc2nc(-c3ccccc3F)nc3c2c(=O)n(C)c(=O)n3C)cc1 | -9.4% (inactive) | –
37 | Cc1nn(-c2ccccc2)c(Cl)c1/C=C/C(=O)c1ccc(O)cc1 | -14.4% (inactive) | –
38 | O=C(Nc1cccc(-c2nc3ccccc3o2)c1)c1cccc(Br)c1 | 4.35% (inactive) | –
39 | COc1ccccc1CNC(=O)Cn1nc(C)c2nn(-c3ccc(Cl)cc3)c(C)c2c1=O | 4.8% (inactive) | –
40 | CCCn1c2ccccc2c2cnn(CC(=O)NCC3CCN(Cc4ccc(C)cc4)CC3)c(=O)c21 | -1.8% (inactive) | –
41 | O=C(Nc1ccccc1N1CCCC1)c1ccc2ccccc2c1 | -3.6% (inactive) | –
42 | CCn1c(SC)nc(O)c(C(c2ccc(OC)c(O)c2)c2c(O)nc(SC)n(CC)c2=O)c1=O | – | 3.98 µM (active)
43 | CC(=O)Nc1ccc(N2C(=O)CC(Sc3nccc(C)n3)C2=O)cc1 (stereo not given) | -33.9% (inactive) | –
44 | CC(C)c1ccc(NC(=O)c2ccc3c(O)c(S(=O)(=O)c4ccccc4)c(=O)[nH]c3c2)cc1 | 8.62% (inactive) | –
45 | O=C(NNC1CC(=O)N(c2cccc(Cl)c2)C1=O)c1cccnc1 (stereo not given) | -28% (inactive) | –
46 | CCOC(=O)N1CCN(CC(=O)c2ccc3c(c2)CCN3)CC1 | 0.36% (inactive) | –
47 | Cn1c(=O)c(Sc2ccc(Cl)cc2)c(O)c2ccccc21 | -12.3% (inactive) | –
48 | O=C(Nc1ccc(Sc2ccc(Br)cc2)cc1)c1ccco1 | 7.73% (inactive) | –
49 | COc1ccc(Nc2ncc(C(=O)Nc3cc(C)ccc3OC)c3ccccc23)cc1 | -2.37% (inactive) | –
50 | CCCN(CCC)CCCNC(=O)Cn1cc2c(n1)-c1c(oc(C(=O)N3CCCC3)c1C)CC2 | -2.8% (inactive) | –
